# Source: PubChem BioAssay
# Several values for one entry are separate records, joined by “and”; a condition that tells them apart may be missing. Equal values may be shown once. Activity calls are given as the source filed them.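 The calls were made as follows, unless noted: active = inhibition at or above 50% relative to wild type and mutant plate controls; inactive = inhibition below 50%.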
# Key:
# [1] = inhibitors of TNFa-induced NFkB p65 translocation, primary screen, imaging, HUVEC, MLSMR starter and 10KST1 sets (AID 438;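 active = inhibition above 20% together with a positive visual image hit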;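 also: compound added about 3h40 before a 20 min TNFalpha stimulation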;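 as to inhibition: signal is the nuclear over cytoplasmic p65 intensity ratio per well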); settings: HUVEC TNFa-induced p65 nuclear translocation; cell count: measured here: nuclei count (cytotoxicity indicator), at 2.08 µM; inhibition: at 2 µM, stronger effect = higher value, 0% TNFa-plus-vehicle, 100% no-TNFa wells
# [2] = inhibitors of mutant huntingtin aggregation, primary screen, imaging, exon1htt(103Q)mCFP cells, high-content imaging (AID 483;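 active = visual image review flags a hit and inhibition of aggregation exceeds 20%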;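 also: compound exposure lasted 3 days before fixation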;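 as to nuclei count: percent of the per-plate median nuclei count of sample wells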); settings: exon1htt(103Q)mCFP cell line, aggregate imaging, at 2 µM; inhibition of aggregation: stronger effect = higher value; nuclei count: measured here: cell count, toxicity
# [3] = inhibitors of E-selectin induction by TNFa, primary screen, imaging, HUVEC, immunofluorescence, MLSMR starter and 10KST1 sets (AID 487;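 active = visually confirmed hit in the image check and inhibition above 20%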;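 as to inhibition: signal is fraction of cell area covered by stained E-selectin grains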;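 as to nuclei count: 100% = median nuclei count of all wells on the same plate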); settings: HUVEC TNFalpha-induced E-selectin immunofluorescence imaging, at 2 µM; inhibition: stronger effect = higher value; nuclei count: measured here: cell number, toxicity
# [4] = DUSP6 inhibitors restoring Erk phosphorylation by chemical complementation, primary imaging in DUSP6-transfected HeLa (AID 609;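 active = compounds giving at least 50% inhibition in the cell-based MKP-3 phosphatase rescue imaging test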;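 as to inhibition: phospho-Erk level distribution per well compared with pooled transfected vehicle control wells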); settings: HeLa MKP-3 transfected, phospho-Erk imaging KS statistic, at 10 µM, cells stimulated with TPA for 15 min
# [5] = molecular target: Dual specificity protein phosphatase 6 (Homo sapiens) (UniProt Q16828); assay: as above; settings: HeLa MKP-3 transfected, phospho-Erk imaging KS statistic; at 10 µM; stronger effect = higher value; cells stimulated with TPA for 15 min
# [6] = molecular target: Voltage-gated potassium channel subunit beta-2 (Rattus norvegicus) (UniProt P62483); assay: KvBeta enzyme negative modulators, primary screen, biochemical, NADPH fluorescence (AID 622;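 active = fluorescence slope higher than the sample average by over 3 SD, cut at about -0.22 in these data, passing the limit was not always enough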;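 also: slope of raw intensity against log time taken from 70 to 1610 s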); settings: recombinant KvBeta, 4-cyanobenzaldehyde reduction, at 10 µM, stronger effect = higher value
# [7] = molecular target: Voltage-gated potassium channel subunit beta-2 (Rattus norvegicus) (UniProt P62483); assay: KvBeta positive modulators, primary screen, biochemical, NADPH fluorescence (AID 623;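 active = NADPH fluorescence slope more negative than the mean of all samples by about 3 SD, 99.7% confidence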;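 also: fluorescence intensity change per second fitted from 20 to 320 s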); settings: Recombinant KvBeta, NADPH fluorescence decrease slope, 10 min; at 10 µM; stronger effect = lower value
# [8] = molecular target: Alpha-2C adrenergic receptor (Homo sapiens) (UniProt P18825); assay: modulators of alpha2C/GIRK thallium flux, primary screen, cell-based, HEK293 alpha2C/GIRK1/2 (AID 624;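 active = fluorescence slope after compound addition differing from the mean of all screened samples at 99.7% confidence, in either direction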;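 also: slope of fluorescence ratio to pre-addition baseline per second over 15 to 24 s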); settings: thallium flux BTC fluorescence, at 10 µM, actives lie on both sides
# [9] = inhibitors of larval lipid processing in zebrafish, primary screen, whole organism, PED6 fluorescence, gall bladder and intestine (AID 686;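 active = a full or partial loss of lipid-probe fluorescence in the fish gall bladder, intestine or both, judged by eye; inactive = no fluorescence loss, or compound toxic to the fish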;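 also: larvae 5 to 7 days old with five fish per well; signal comes from phospholipase A2 cleavage of quenched PED6 carried via bile; overnight exposure to compound and PED6 before scoring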); settings: Zebrafish larvae PED6 lipid processing, fluorescence scoring; screened at 20 µM (by protocol)
# [10] = inhibitors of Chlamydomonas gravitaxis, primary screen, whole organism, Chlamydomonas reinhardtii, WT vs cilia-less mutant, absorbance, 96-well (AID 463189); settings: OD600 absorbance, 2 days, at 10 µM, stronger effect = higher value;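 also: 0% = wild type cc124 cells in DMSO and 100% = ciliumless bld1 mutant cells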
# [11] = inhibitors of Sendai virus-induced IRF3 signaling, primary screen, TLR/RLR signaling modifier project, cell-based, Sendai virus stimulus, luciferase, 10K MLSCN set (AID 602276;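 active = inhibition at or above 50% at 10 µM; inactive = inhibition below 50%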;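 also: firefly luciferase from ISG56 promoter only with Renilla not read in this screen; 0% = Sendai virus plus DMSO and 100% = medium plus DMSO without virus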); settings: HEK293 RL24 IRF3 luciferase reporter, at 10 µM, stronger effect = higher value
# [12] = inhibitors of poly I:C-induced TLR3 signaling, primary screen, cell-based, poly I:C stimulus, luciferase, 10K MLSCN set (AID 602277;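 active = inhibition of the reporter signal at or above 50%; inactive = inhibition below 50%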); settings: HEK293-TLR3 RL24 IRF3 luciferase reporter, at 10 µM, stronger effect = higher value
# [13] = measured here: cell density z-score
# [14] = measured here: nuclear c-Myc green intensity z-score
# [15] = measured here: nuclear pErk red intensity z-score, stronger effect = higher value
# Chain of Dual specificity protein phosphatase 6 (Homo sapiens) (Q16828 whole entry, looked up): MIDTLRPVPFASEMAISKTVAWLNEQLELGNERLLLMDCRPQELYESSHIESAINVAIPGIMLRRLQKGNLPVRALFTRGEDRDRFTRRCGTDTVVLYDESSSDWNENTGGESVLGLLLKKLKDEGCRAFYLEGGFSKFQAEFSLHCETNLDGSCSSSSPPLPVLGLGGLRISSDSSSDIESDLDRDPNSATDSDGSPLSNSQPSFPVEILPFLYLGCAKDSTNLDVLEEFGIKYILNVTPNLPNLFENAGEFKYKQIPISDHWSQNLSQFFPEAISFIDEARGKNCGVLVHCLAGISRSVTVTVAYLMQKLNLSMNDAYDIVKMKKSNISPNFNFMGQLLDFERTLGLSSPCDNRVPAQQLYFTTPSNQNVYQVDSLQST
# Chain of Voltage-gated potassium channel subunit beta-2 (Rattus norvegicus) (P62483 whole entry, looked up): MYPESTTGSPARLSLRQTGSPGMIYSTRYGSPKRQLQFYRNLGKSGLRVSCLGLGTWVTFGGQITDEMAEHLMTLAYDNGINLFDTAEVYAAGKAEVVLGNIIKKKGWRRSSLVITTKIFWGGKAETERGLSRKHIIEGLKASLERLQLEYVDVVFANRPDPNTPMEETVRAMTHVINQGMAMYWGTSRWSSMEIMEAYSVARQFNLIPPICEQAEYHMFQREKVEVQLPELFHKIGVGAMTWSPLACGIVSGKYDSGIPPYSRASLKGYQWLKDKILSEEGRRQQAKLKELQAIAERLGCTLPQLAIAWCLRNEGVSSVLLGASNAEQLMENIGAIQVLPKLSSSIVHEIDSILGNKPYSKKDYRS
# Chain of Alpha-2C adrenergic receptor (Homo sapiens) (P18825 whole entry, looked up): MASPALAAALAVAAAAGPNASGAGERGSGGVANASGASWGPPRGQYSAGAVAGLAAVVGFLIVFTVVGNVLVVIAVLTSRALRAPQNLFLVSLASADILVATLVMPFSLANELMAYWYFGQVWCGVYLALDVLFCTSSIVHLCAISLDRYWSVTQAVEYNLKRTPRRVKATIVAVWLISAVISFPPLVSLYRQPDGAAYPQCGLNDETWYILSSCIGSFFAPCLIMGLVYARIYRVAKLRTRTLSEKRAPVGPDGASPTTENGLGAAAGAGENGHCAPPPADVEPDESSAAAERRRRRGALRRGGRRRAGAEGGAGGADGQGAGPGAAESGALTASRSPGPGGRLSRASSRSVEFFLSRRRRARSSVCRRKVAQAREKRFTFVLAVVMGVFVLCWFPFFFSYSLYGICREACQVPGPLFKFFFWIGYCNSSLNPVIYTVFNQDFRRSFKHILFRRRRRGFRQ
SMILES,cell count [1],inhibition [1],inhibition of aggregation [2],nuclei count [2] [%],inhibition [3],nuclei count [3] [%],"z-score [4, 13]","z-score [4, 14]","z-score [4, 15]",inhibition [5],fluorescence slope [6],NADPH fluorescence slope [7],slope [8],outcome [9],inhibition [10],inhibition [11],inhibition [12]
CCCCOc1ccc(OCCCN2CCOCC2)cc1,589,6% (inactive),7.5% (inactive),94.3,-52.4% (inactive),117,-0.745,-1.16,3.07,1.38% (inactive),-0.49 (inactive),-5.2e-05 (inactive),0.00401 (inactive),inactive,159% (active),-7.75% (inactive),-40.7% (inactive)
N#CC(C(=O)Nc1ccc(Cl)c(Cl)c1)=C1Nc2ccccc2N1,445,-0.2% (inactive),13.2% (inactive),98.9,-124% (inactive),136,0.726,1.14,0.693,-1.75% (inactive),-0.351 (inactive),-8.3e-07 (inactive),0.00591 (inactive),inactive,-6.51% (inactive),12.6% (inactive),15.9% (inactive)
CCN(CCCCOC(=O)c1ccc(OC)c(OC)c1)C(C)Cc1ccc(OC)cc1 (stereo not given),635,-4.8% (inactive),-7.1% (inactive),96.1,-106% (inactive),138,0.515,-0.208,-0.515,9.37% (inactive),-0.488 (inactive),-7.4e-05 (inactive),0.00442 (inactive),inactive,55.2% (active),-44.7% (inactive),57.4% (active)
CCC(=O)Oc1ccc(/C(CC)=C(\CC)c2ccc(OC(=O)CC)cc2)cc1,550,-4.1% (inactive),3.5% (inactive),97.5,-13.5% (inactive),127,-0.723,0.714,1.03,3.45% (inactive),-0.443 (inactive),-5.7e-05 (inactive),0.00761 (inactive),inactive,9.5% (inactive),11.1% (inactive),42.9% (inactive)
CC(C)NCC(O)COc1ccc(CCOCC2CC2)cc1 (stereo not given),564,-5.6% (inactive),10.6% (inactive),102,-146% (inactive),119,-0.149,0.261,0.0924,1.48% (inactive),-0.454 (inactive),-2.4e-05 (inactive),0.0053 (inactive),inactive,7.04% (inactive) and 48.4% (inactive),12.5% (inactive),37.3% (inactive)
